Screening results from PubChem BioAssay.
This is a sample that favours compounds with a hit; in the whole collection about 9% have one here.
JMJD2A Tudor inh – inhibitors of human JMJD2A Tudor domain; AlphaScreen JMJD2A-Tudor / H3K4me3 peptide binding; Potency, µM (titrated, usually from 114 µM), usual class: inhibitors; 390,000 tested, 4.4% active; note: nearly all actives have a fitted effect of over 50% in size
Target sequence (O75164 whole entry, looked up, the tested form may be a part): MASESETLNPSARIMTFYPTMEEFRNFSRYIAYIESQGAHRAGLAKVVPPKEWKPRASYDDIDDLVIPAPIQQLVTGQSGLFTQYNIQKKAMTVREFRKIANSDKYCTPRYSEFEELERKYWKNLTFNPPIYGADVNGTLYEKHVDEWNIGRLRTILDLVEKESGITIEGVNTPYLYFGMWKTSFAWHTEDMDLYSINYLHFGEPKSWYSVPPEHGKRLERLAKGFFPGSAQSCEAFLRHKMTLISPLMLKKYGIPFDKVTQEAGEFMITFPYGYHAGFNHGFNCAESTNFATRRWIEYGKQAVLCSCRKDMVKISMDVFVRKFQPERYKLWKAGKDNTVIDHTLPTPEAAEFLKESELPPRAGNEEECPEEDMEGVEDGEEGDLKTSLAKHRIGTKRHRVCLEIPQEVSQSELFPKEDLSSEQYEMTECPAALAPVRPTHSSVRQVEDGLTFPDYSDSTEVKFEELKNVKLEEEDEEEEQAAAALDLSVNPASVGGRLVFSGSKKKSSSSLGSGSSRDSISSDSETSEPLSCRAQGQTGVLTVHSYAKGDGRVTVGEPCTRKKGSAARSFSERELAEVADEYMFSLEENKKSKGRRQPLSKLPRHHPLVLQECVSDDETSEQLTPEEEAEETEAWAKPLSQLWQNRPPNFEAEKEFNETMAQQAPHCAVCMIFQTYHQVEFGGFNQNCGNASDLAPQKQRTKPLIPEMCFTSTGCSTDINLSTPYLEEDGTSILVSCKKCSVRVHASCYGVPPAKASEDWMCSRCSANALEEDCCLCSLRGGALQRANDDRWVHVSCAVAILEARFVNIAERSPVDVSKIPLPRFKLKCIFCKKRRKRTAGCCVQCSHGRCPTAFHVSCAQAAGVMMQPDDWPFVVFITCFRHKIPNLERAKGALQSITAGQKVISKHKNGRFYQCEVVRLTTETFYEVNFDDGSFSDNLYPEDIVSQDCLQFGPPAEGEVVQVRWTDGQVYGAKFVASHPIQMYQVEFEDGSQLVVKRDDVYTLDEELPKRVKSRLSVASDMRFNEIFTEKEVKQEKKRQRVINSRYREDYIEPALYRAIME
HP1b binding inh – blocks HP1-beta chromodomain binding to methylated histone tails | P83916 | AlphaScreen HP1-beta / biotin-H3K9me3 peptide binding | Potency, µM (top dose mostly 114 µM), actives largely listed as inhibitors | 390,000 tested, 0.56% active; note: nearly all actives have a fitted effect of over 70% in size
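Compound inhibition of the preformed complex between 50 nM HP1-beta and 50 nM biotinylated H3K9me3 peptide was read by AlphaScreen. Buffer was PBS pH 7.4 with 0.01% Tween-20. Incubations ran 30 min at room temperature, with 10 ug/mL donor/acceptor beads.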
G9a block – G9a (human) methyltransferase inhibition. Q96KQ7. G9a H3K9 monomethylation, AlphaScreen, 2 h. Potency, µM (doses to about 102 µM), actives largely listed as inhibitors. 350,000 tested, 8.8% active. AID 504332; note: nearly all actives have a fitted effect of over 75% in size
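Signal arises when biotinylated H3K9 peptide, once monomethylated, bridges streptavidin donor and antibody-captured acceptor beads. Enzyme at 20 nM was preincubated 15 min with test compounds; peptide 500 nM and SAM 20 uM then reacted for 2 h.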
BAZ2B inh – inhibitors of human BAZ2B bromodomain. Q9UIF8. AlphaScreen BAZ2B-H3K14Ac peptide displacement. Potency, µM (titrated, usually from 114 µM), actives largely listed as inhibitors. 360,000 tested, 4.4% active; note: nearly all actives have a fitted effect of over 60% in size
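AlphaScreen displacement: compounds (up to 110uM) incubated 30 min at room temperature with a preformed 50 nM BAZ2B/50 nM biotinylated H3K14Ac peptide complex in PBS pH 7.4 with Tween-20. Donor and acceptor beads at 10 ug/mL final added, 20 min light-protected before reading.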
PLK1 PBD block – PLK1 (human) polo-box domain binding inhibition. AID 720504. P53350. Plk1 PBD binding of FITC phosphopeptide, fluorescence polarization. Potency, µM, actives largely listed as inhibitors. 360,000 tested, 2.8% active; note: series mostly up to about 57 µM; nearly all actives have a fitted effect of over 65% in size
ALOX12 inh – inhibitors of human 12S-lipoxygenase ALOX12 | P18054 | purified 12hLO, xylenol orange hydroperoxide absorbance | Potency, µM (titrated, usually from 108 µM), most hits filed as inhibitors | 580,000 tested, 1.1% active | AID 1671190
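Hydroperoxide product was detected by ferrous iron/xylenol orange as the 573 to 405 nm absorbance ratio. Arachidonic acid at 40 uM (final) was turned over for 30 min at room temperature by 150 nM human 12hLO, pH 7.0 Hepes buffer, after 15 min compound preincubation.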
A number is an active result; 0 = inactive; ? = inconclusive; - = not tested or not shown; ! = a repeat was not active; [ ] = another dose, or the depositor's remark. Calls come from the whole dose curve; as a rule, active = well fitted curve in the direction sought with a large enough effect; inconclusive = small, poorly fitted or top-dose-only effect, or another doubt; inactive = no such curve, though single readings can be large; an effect the other way counts as inactive or inconclusive.

SMILES | JMJD2A Tudor inh | HP1b binding inh | G9a block | BAZ2B inh | PLK1 PBD block | ALOX12 inh
FC(F)(F)c1cccc(Cc2noc(CN3C[C@@H]4CCC[C@H]3C4)n2)c1 | 0 | 0 | 0 | 0 | 0 | 0
COc1ccc(N2C(=O)CC(Sc3nccc(C)n3)C2=O)cc1 (stereo not given) | 0 | 0 | 0 | 0 | 0 | 0
Cc1sc(NC(=S)NC(=O)CCc2ccccc2)c(C(N)=O)c1C | 0 | 0 | ? | 0 | 0 | 0
O=C(NC1CCCC1)N1CC(Oc2ccccc2-c2nc(-c3ccccc3)no2)C1 | - | - | - | - | - | 0
COc1ccc(C(=O)/C=C/C(=O)N(CC(=O)NC2CCCCC2)Cc2ccc(F)cc2)c(O)c1 | 0 | 0 | - | 0 | 4.2µM | ?
Cc1ccccc1-n1c(SCC(=O)N/N=C/C=C/c2ccccc2[N+](=O)[O-])nc2ccccc2c1=O | 0 | 0 | 0 | 0 | 0 | 0
COC(=O)c1ccc2c(c1O)C(=O)c1ccccc1C2=O | ? | 0 | 13µM | ? | 0 | 0
Cc1c(CCC(=O)O)c(=O)oc2c(C)c3occ(-c4ccc(Cl)cc4)c3cc12 | ? | ? | ? | 56.2µM | 29.9µM | ?
O=C(Nc1ccc2nc3n(c(=O)c2c1)CCCC3)c1cccnc1Cl | ? | 0 | - | - | 18.9µM | 0
CN(C)CC(=O)c1c[nH]c2ccccc12 | 50.1µM | 0 | 0[0.501 µM] | 0 | 0 | 0
Cc1ccc(-c2[nH]c(-c3ccc(C(=O)O)cc3)nc2-c2ccccc2)cc1 | ? | 0 | ? | ? | ? | ?
O=C(O)c1ccccc1NS(=O)(=O)c1ccc(NN=Cc2ccccc2F)c([N+](=O)[O-])c1 | 20µM | 50µM | - | - | 24µM | ?
O=C(CNC(=O)C1CCCCC1)Nc1cc(Cl)cc(Cl)c1 | 0 | 0 | 0 | 0 | 0 | ?
O=[N+]([O-])c1cc([N+](=O)[O-])c2c(=Nc3ccccc3)n(-c3ccccc3)n(O)c2c1 | ? | ? | 35µM | 20µM | 6µM | 0
COc1cc(NC(=O)c2ccc3c(c2)S(=O)(=O)N=C2CCCCCN23)cc(OC)c1 | 0 | 0 | 50µM | 0 | 0 | 0
CCOC(=O)CC1=NN(c2ccccc2)C(=O)/C1=C\c1ccc(OC)cc1OC | 14µM | 16µM | 10µM | 11µM | 2.7µM | ?
CCCn1c(=O)c2c(nc3n2CCN3c2ccc(C)cc2)n(C)c1=O | 0 | 0 | 0 | 0 | - | 0
O=c1cc(-c2ccccc2Cl)oc2c([N+](=O)[O-])c(O)cc(O)c12 | 0 | 0 | 50µM | ? | 0 | ?
Cc1cccc(NN=C2c3ccccc3-c3ccccc32)c1 | 0 | 0 | 32µM | 0 | 0 | 0
COc1ccc(-n2sc3ccc(F)cc3c2=O)cc1 | 11.2µM | 0 | 0[0.501 µM] | 8.91µM | 2.67µM | 1.12µM
O=S(=O)(c1ccc(-c2n[nH]c(=S)o2)cc1)N1CCCCC1 | 0 | ? | 11µM | ? | ? | 0
O=c1cc(-c2ccccc2Cl)oc2ccc([N+](=O)[O-])c(O)c12 | 0 | 0 | 50µM! | ? | ? | 0
COCCCn1c(-c2ccc(S(=O)(=O)N3CCOCC3)cc2)csc1=Nc1ccccc1 | ? | ? | ? | ? | 0 | ?
COc1ccc(CNC(=O)CC2C[C@H](C(=O)N(C(C)C)C(C)C)[C@@]3(C)c4[nH]c5ccccc5c4CCN3C2=O)cc1OC (stereo not given in full) | 0 | 0 | - | - | 0 | 0
COc1ccc(CNc2ncnc3cc(OC)c(OC)cc23)cc1 | 0[11.4 µM] | 0 | 39.8µM | 0 | 0 | 0
SMILES | JMJD2A Tudor inh | HP1b binding inh | G9a block | BAZ2B inh | PLK1 PBD block | ALOX12 inh
Cc1ccc(CNC(=O)CCC2CCCN(Cc3cccc4ncccc34)C2)o1 (stereo not given) | 0 | 0 | 0 | 0 | 0 | 0
Cc1sc2nc(CSc3ccccc3)nc(NCCN(C)C)c2c1C | 0 | ? | ? | 0 | 0 | 0
Cc1c(C(=O)NC(=S)Nc2ccc3c4c(cccc24)CC3)cccc1[N+](=O)[O-] | 0 | 0 | 0[2.33 µM] | 0 | 0 | ?
Cc1ccnc(Nc2nc(-c3sc(C)nc3C)cs2)c1 | 79µM | ? | - | - | 0 | 0
COCCN1C(=O)[C@@H]2C[C@@H](CN2Cc2ccc3c(c2)OCO3)Oc2ccccc21 | - | - | - | - | - | 0
NC(=O)C1CCN(c2nc(-c3ccc(F)cc3)cs2)CC1 | 0 | 0 | 0[12.7 µM] | 56.2µM! | - | 0
CC(=O)NC(=S)Nc1cccc([N+](=O)[O-])c1 | 0 | 0 | 0 | 0 | 0 | 0
Cc1ccc(C)c(SCC(=O)Nc2oc(C)c3c(C)n[nH]c(=O)c23)c1 | 0 | 0 | 40µM | 0 | 0 | ?
O=C(NCC1CCCO1)C(Cc1ccccc1)N1C(=O)C2C3C=CC(C4CC34)C2C1=O (stereo not given) | 0[11.4 µM] | 0 | 0 | 0 | 11µM | 0
Cc1cccc(/C=C(\C#N)C(=O)Nc2ccccn2)c1 | 0 | 0 | 45µM | 0 | 0 | ?
COc1cc(C(=O)NC2CC(C)(C)Cc3c2cnn3-c2ccccc2)cc(OC)c1OC (stereo not given) | ? | 0 | 0 | 0 | 30µM | 0
Cc1cc(NC(=S)N(Cc2ccc(Br)cc2)Cc2ccc(C(=O)O)cc2)ccc1Cl | 0 | 0 | ? | 0 | ? | 44.7µM
NNc1nc(-c2ccccc2)cc(-c2ccccc2O)n1 | ? | 0 | 0 | 50.1µM | 0 | 0
COc1ccc(NC(=O)CO/N=C/C(=O)Nc2ccccc2C)c([N+](=O)[O-])c1 | ? | 0 | 0[12.7 µM] | ? | 0 | 0
CC(=O)N1CCN(c2ncnc3sc(-c4ccccc4)cc23)CC1 | 0 | 0 | 0 | ? | 0 | 0
COc1ccc(-c2nnc(SCC(=O)Nc3c(C)cccc3C)nc2-c2ccc(OC)cc2)cc1 | 0 | 0 | ? | 0 | - | 0
O=[N+]([O-])c1ccc2[nH]ccc2c1 | - | - | - | - | - | 0
O=C(NCCc1ccccc1)C1CCN(C2CCN(Cc3ccco3)CC2)CC1 | 0 | 0 | 0 | 0 | 0 | 0
CCc1ccc2c(c1)c(N=NC1=NC(=O)CS1)c(O)n2CC | ? | 0 | 0[0.501 µM] | 50µM | 0 | ?
COc1ccc(N2CCN(C(=O)c3ccc(N(C)S(=O)(=O)c4ccc(OC)cc4)cc3)CC2)cc1 | 17.8µM | ? | - | ? | 13.4µM | 0
CCOC(=O)c1c(-c2ccc(OC)cc2)csc1NC(=O)CCN1CCOCC1 | 20µM | ? | 3.5µM | 22µM | 0 | ?
Cc1cc(-c2c(C)[nH]n(-c3ccc(Cl)cc3)c2=O)n(-c2ccc(Cl)cc2)n1 | 0 | 0 | ? | ? | 0 | ?
O=C(Nc1cccc(-c2ccco2)c1)C1CCN(Cc2ccc(CO)o2)CC1 | - | - | - | - | - | 0
Cc1n[nH]c(=O)c2c(NC(=O)CSc3nnc(-c4ccncc4)n3C)oc(C)c12 | ? | 0 | 0 | 0 | 0 | 0
O=C1c2cccc([N+](=O)[O-])c2C(=O)N1C1CCCCC1 | 0 | 0 | - | 0 | 0 | 0
COc1ccc(C(=O)Nc2nc3c(s2)Cc2cc(OC)ccc2-3)cc1 | 0 | 0 | 44.7µM | 0 | ? | ?
O=C1Nc2ccccc2C1=Nc1cccc([N+](=O)[O-])c1 | 0 | 0 | ? | 0 | 0 | 0
